In the library only some 4.6% were active in any assay of this set; here they are far more common.
FAS-TE inh: FAS thioesterase (human) inhibition | recombinant FAS-TE, OMFH fluorogenic substrate, fluorescence endpoint | inhibition, % at 15 µM | AID 602261 | actives 0.67% (n = 360,000);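 active means compounds whose normalised, plate-corrected inhibition of enzyme fluorescence in the single-dose primary screen is 50% or more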
GRIN3A LBD mod: modulators (binders) of human NR3A ligand-binding domain; actives 2.5% (n = 340,000); NR3A LBD differential scanning fluorimetry, Tm shift; 0% = protein alone, 100% = glycine-bound protein; Tm shift relative to glycine control, % at 25 µM;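 active means melting temperature shift of at least 10% of the positive control shift, at one fixed dose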
proKLK7 act: activators of human kallikrein-7 zymogen. actives 0.9% (n = 370,000). activation, % at 7 µM. purified proKLK7, EDANS-DABCYL substrate fluorescence; 100% is mature enzyme control, 0% vehicle. P49862;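 active means activation above the mean of all tested compounds plus 3 SD, computed per campaign excluding outliers beyond control limits, cut at about 13% in these data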
ADAM10 inh: inhibitors of human ADAM10. O14672. recombinant ADAM10, EDANS/DABCYL FRET peptide cleavage, 3 h. inhibition, % at 7 µM. actives 0.62% (n = 370,000). AID 720582;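 active means inhibition above a per-campaign cutoff equal to the mean of compounds falling between control-based bounds plus 3 SD, cut at about 20% in these data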
ADAM17 inh: inhibits human ADAM17. P78536. recombinant ADAM17, EDANS/DABCYL FRET peptide cleavage. AID 720648. inhibition, % at 6.95 µM. actives 0.83% (n = 370,000);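 active means inhibition above the mean of compounds lying between control limits plus 3 SD, set per campaign, cut at about 8.5% in these data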
proKLK7 act conf: proKLK7 activation, confirmation; shares compounds with proKLK7 act; purified proKLK7, EDANS-DABCYL substrate fluorescence; scaled: vehicle 0, mature enzyme 100; activation, % at 7 µM; actives 68% (n = 3,200);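 active means activation, as change over the incubation, above the mean of all tested compounds plus 3 SD, cut at about 13% in these data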
EDANS-DABCYL int: counter-screen for kallikrein-7 activators: EDANS-DABCYL optical interference | shares compounds with proKLK7 act | actives 80% (n = 3,200) | activation, % at 7 µM | EDANS-DABCYL substrate fluorescence interference, no enzyme, 4 h; solvent 0%, active enzyme control 100%;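 active means activation above the all-compound mean plus 3 SD, ignoring values outside control-based bounds, cut at about 4.8% in these data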;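 further: value is the 4 h activation minus the activation read at time zero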
Hits are given with their value; 0 = inactive; - = no result shown.

SMILES	FAS-TE inh	GRIN3A LBD mod	proKLK7 act	ADAM10 inh	ADAM17 inh	proKLK7 act conf	EDANS-DABCYL int
COC(=O)[C@]12C[C@H](CC(=O)NCCCCc3ccccc3)C(=O)N(Cc3cccc4ccccc34)C1=C[C@H](COCc1ccccc1)O[C@@H]2C	-	-	0	0	0	-	-
O=S(=O)(c1ccccc1)c1cnc2ccccc2c1	0	0	0	0	0	-	-
CSCCC(NC(C)=O)C(=O)Oc1ccc2c3c(c(=O)oc2c1)CCCC3 (stereo unspecified)	0	0	52.7	0	0	61.5	65.8
CNC(=O)CSc1ncnc2c1cnn2-c1ccccc1	0	0	0	0	0	-	-
O=C(Nc1ccccc1F)c1cc2c(s1)-c1ccccc1S(=O)(=O)C2	0	0	89.1	0	0	60.0	93.0
O=c1oc2c(CN3CCOCC3)c(O)ccc2c2c1CCC2	0	0	70	0	0	68	72
Cc1ccc(-c2nc3ncccn3c2NC(=O)C2CC2)cc1	0	0	16.6	0	0	31.7	45.2
CCc1cc(=O)oc2c3c(cc(OCC(=O)NCCCCCC(=O)O)c12)OC(C)(C)CC3	0	0	30.0	0	0	57.0	63.9
COC(=O)c1ccc(C(=O)OC)c(NC(=O)/C=C/C(=O)O)c1	0	0	15.5	0	0	0	0
Nc1ccc2nc(-c3ccccc3)sc2c1	0	0	63.2	0	0	62.8	68.0
Cc1ccc2cc3cc(C(=O)NCCC(C)C)oc3nc2c1	0	0	0	0	0	-	-
COCc1c(C(=O)N2CCc3ccccc32)oc2ccccc12	0	0	0	0	0	-	-
CC(=O)NN1C(=O)c2ccccc2NC1c1ccoc1 (stereo unspecified)	0	0	0	0	0	-	-
Oc1ccc(C=Nc2ccccc2-c2nc3ccccc3[nH]2)cc1	0	0	81	0	0	30	29
Nc1c2c(nc3ccccc13)N(c1ccccc1)CC2	0	0	70	0	0	20	21
O=C(CN1CCCC1)Nc1ccc(-c2nc3cc(NC(=O)CN4CCCC4)ccc3o2)cc1	0	0	58.2	0	0	0	0
COC(=O)c1ccc(CSc2nc3ccccc3c(=O)n2C)o1	0	0	0	0	0	-	-
CCC(C)(C)n1nnnc1CN(Cc1ccco1)Cc1cc2cc3c(cc2[nH]c1=O)OCO3	0	0	-	-	-	-	-
O=C1c2ccccc2NC(c2cccs2)N1NS(=O)(=O)c1ccccc1 (stereo unspecified)	0	0	36	0	0	0	4.5
Cc1ccc(/C=C/C(=O)Nc2ccc(S(=O)(=O)Nc3cc(C)nc(C)n3)cc2)cc1	0	0	0	0	0	-	-
N#Cc1cccc(NC(=O)O[C@@H]2CC[C@@]34CCCN3C(=O)CCC[C@H]4C2)c1	-	-	-	0	0	-	-
Cc1cccc(C(=O)Nc2ccccc2C(=O)OCC(=O)Nc2ccc(C#N)cc2)c1	0	15	17	0	0	0	0
CCOC(=O)[C@]12CCCC3=C1N(CCC3)C(=O)[C@@H](CC(=O)N1CCCCC1)C2	-	-	0	0	0	-	-
CC(=O)c1cc(-c2cnn(Cc3ccccc3)c2)c(=O)n2c1CCC2	-	-	0	0	0	-	-
Cc1cc2c([nH]c3ccccc32)c(C)n1	0	0	33	0	0	28	25
SMILES	FAS-TE inh	GRIN3A LBD mod	proKLK7 act	ADAM10 inh	ADAM17 inh	proKLK7 act conf	EDANS-DABCYL int
CCOC(=O)N1CCN(C(=O)Nc2ccc3nc(C)c(C)nc3c2)CC1	0	0	16	0	0	39	33
NC1=Nc2cccc3cccc1c23	0	0	52.8	0	0	25.0	27.2
N#Cc1ccc(C23OCCN2CCn2c3c3ccccc3[n+]2[O-])cc1 (stereo unspecified)	0	0	0	0	0	-	-
CC1CCc2[nH]c3ccc(C(=O)NCCCOC(C)C)cc3c2C1 (stereo unspecified)	0	0	13.6	0	0	0	11.5
CC(C)(C)c1ccc(CN2N=Nc3ccccc3S2(=O)=O)cc1	0	0	21	0	0	0	0
Cc1ccc(-c2cc(C(=O)NCCN3CCOCC3)c3ccccc3n2)o1	0	0	48.6	0	0	49.4	66.0
CCOc1ccc(Nc2ccc(C(=O)O)cc2[N+](=O)[O-])cc1	0	0	0	0	0	-	-

Screens: PubChem, several laboratories
